Laboratory results from PubChem BioAssay AID1259343 (VanderVen Lab, College of Veterinary Medicine, Cornell …, 2017).
About 2,900 (47%) of roughly 6,200 compounds were called active. So high a share suggests a set chosen from earlier hits. The list shows a part of the results. A number with no mark means an inactive call. Rule as the data show it: active = inhibition above about 50%; inactive = the rest.

Experiment: Mycobacterium tuberculosis growth inhibition, primary screen (AID 1259343)
Conditions: inhibition: at 10 µM, active compounds read high; outcome: 10 uM

Compound	inhibition
CCC(C)c1ccc(NC(=O)CNc2ccc(F)c(C(=O)OC)c2)cc1 (stereo unspecified)	-5.36%
COCC(C)C1CCN(C(=O)CC23CC4CC(CC(C4)C2)C3)CC1 (stereo unspecified)	-13.6%
Cc1nc(COc2ccc(C(=O)NCc3ccc(F)cc3)cc2)cs1	-15.9%
COc1ccc(Oc2ccc(CNCc3ccc(C)s3)cn2)cc1	78.2% (active)
CN(C)P(=Nc1ccc([N+](=O)[O-])cc1Br)(N(C)C)C(C)(C)C	11%
Clc1ccc(CN2CCN(Cc3cnc(CC4CCCC4)[nH]3)CC2)cc1	84.3% (active)
C[n+]1c2cc(N)ccc2cc2ccc(N)cc21	92% (active)
CCN(CC)c1ccc(-c2n[nH]c(=S)o2)cc1	-4.83%
CC(C)(C)n1ncc(NCc2cccc3c2OCO3)c(Cl)c1=O	27.4%
Cc1ccc(Cn2nnc3c(SCc4cccnc4)ncnc32)cc1	58.1% (active)
CC(=O)Nc1cccc(OCc2ccc(F)cc2)c1	92.5% (active)
CCCc1nnc(-c2cc3ccccc3n2C)o1	69% (active)
CN1CCc2c(sc(NC(=O)c3ccco3)c2-c2nc3ccccc3s2)C1	inactive
Cc1ccn2c(=O)nc(SCc3ccc(F)cc3)nc2c1	1.46%
N#Cc1cccnc1N1CCC(CCc2ccc(O)cc2)CC1	93.1% (active)
Cc1cc(OCc2nc(C(=O)NCC(C)C)cs2)ccc1Cl	8.24%
CN(Cc1ccco1)C(=O)NCCc1cccc(Cl)c1	49.7%
COc1ccc(N2C(=O)C3N=NN(Cc4cccc(C)c4)C3C2=O)cc1Cl (stereo unspecified)	79.6% (active)
CCCc1nnc(-c2cc3ccccc3[nH]2)o1	38.4%
N#Cc1c(F)cccc1NCCNc1nc2ccccc2o1	-5.14%
Cc1cc(C)nc(Nc2nc(C(N)Cc3ccc(C(F)(F)F)cc3)cs2)n1 (stereo unspecified)	79.2% (active)
O=c1[nH]c2ccc(S(=O)(=O)Nc3ccc(Cl)cc3Cl)cc2s1	19%

Compound	inhibition
CC(C)NC(=O)c1ccc(OCc2cccs2)cc1	-17.8%
Cc1ccc(-c2cc(CNCc3ccco3)no2)c(C)c1	27.2%
c1ccc(-c2nc3c(c(N4CCN(Cc5cccc6cccnc56)CC4)n2)CCC3)cc1	31.1%
O=C(NCc1ccc(Oc2ccc(F)cc2)cc1)C1CC=CCC1 (stereo unspecified)	88.9% (active)
CCn1cc(CNC(=O)CCc2nnc(CCC3CCCCC3)o2)cn1	76.4% (active)
CCOC1=CC(=O)N(Cc2ccccc2)C1	48.1%
CCCCC(CC)COCCCNC(=O)c1ccc(-c2ccc3c(c2)OCO3)s1 (stereo unspecified)	89.3% (active)
CCCc1ccc(C(O)c2ncc(-c3cccc(C)c3)[nH]2)cc1 (stereo unspecified)	19.5%
Cc1c(O)cccc1C(=O)NC1CC(=O)N(CC2CCCCC2)C1 (stereo unspecified)	-18.6%
Cc1ccc(OCc2nc(CC(=O)N(C)CC3CCCCC3)cs2)cc1	79.4% (active)
N#Cc1cccc(C(=O)NCc2cccnc2OC2CCCC2)c1	-4.09%
COC(=O)C1=C(O)C(C(=O)OC)C(c2cccs2)C(C#N)(C#N)C1c1cccs1 (stereo unspecified)	4.02%
Cc1cc(NC(=O)C(C)C)n(-c2nc(C)c(C)c(=O)[nH]2)n1	-18.6%
CC1=CC(=NNc2ncc(Cl)cc2Cl)CC(C)(C)C1	-13.2%
Cc1cc(=O)[nH]c(-n2nc(C)cc2NC(=O)c2cc(C)oc2C)n1	90.8% (active)
COc1ccc(/C=N\n2c(-c3ccc(Cl)cc3)csc2=N)cc1	38.1%
O=C(NCCc1ccccc1)c1ccc(OC2CCN(C(=O)C3CC34CCC4)CC2)cc1 (stereo unspecified)	19.3%
S=C(NCC1CCCO1)N1CCc2ccccc2C1 (stereo unspecified)	19.9%
Fc1cc(F)cc(Oc2ccc3c(C4CC4)noc3n2)c1	95.3% (active)
CCCN(C)C(=O)c1ccc2c(c1)C(=O)N(c1ccc(OCC)cc1)C2=O	21.7%
COc1cccc(-n2cc(CN(C)Cc3cc4ccccc4[nH]3)cn2)c1	41.5%
Cc1cc(=O)[nH]c(-n2nc(C3CC3)cc2NC(=O)c2cccc3ccccc23)n1	99.8% (active)

Compound	inhibition
CC(C)CCc1nc(Cn2c(C(F)(F)F)ccc(C(N)=O)c2=O)cs1	11.8%
COc1ccc(-c2noc(CN3CCCC(C(=O)c4ccccc4)C3)n2)cc1 (stereo unspecified)	27.8%
CN=c1scc(-c2ccccc2F)n1N=Cc1cccc(F)c1	98.1% (active)
CC(C)CSc1nnc(-c2cccc([N+](=O)[O-])c2)o1	97.8% (active)
CCOc1ccccc1C(=O)Oc1ccc2ccc(O)cc2c1	40.6%
NC(Cc1ccc(Cl)cc1)c1csc(Nc2nccc(C(F)(F)F)n2)n1 (stereo unspecified)	63.1% (active)
O=c1[nH]cc(F)c(=O)[nH]1	67.9% (active)
CCc1ccc(-c2ccc(=O)n(Cc3ccccc3C)n2)cc1	14.8%
Cn1ncc2c(N3CCN(CC(=O)Nc4ccc(Cl)cc4F)CC3)ncnc21	88.8% (active)
N#Cc1cccc(CN2CCN3C(C(=O)Nc4ccc(-n5cccn5)cc4)=COC3=NC2=O)c1	85.8% (active)
COCC(C)NC(=O)CCc1nnc(CCC2CCCCC2)o1 (stereo unspecified)	inactive
O=C(C1CC1)N1CCC(NCc2ccc(-c3cccc(Br)c3)s2)CC1	44.8%
Cc1cc(NC(=O)C(C)(C)CCl)n(-c2nc(C)c(C)c(=O)[nH]2)n1	101% (active)
Cc1nc(-c2ccc(NC(=O)COC3CCCCC3)cc2)cs1	95% (active)
Cc1ccccc1CCC1CCCN(Cc2nnc(-c3ccco3)o2)C1 (stereo unspecified)	2.39%
Clc1ccc(C=Nc2ccc3c(c2)OCO3)cc1	82.9% (active)
N#Cc1cccc(CN2CCN3C(C(=O)Nc4ccc(-n5cccc5)cc4)=COC3=NC2=O)c1	29.2%
O=C(O)c1cc(O)c2c(c1)C(=O)c1cc(O)cc(O)c1C2=O	91.8% (active)
Cc1ccc(-c2ccc(C3=CC(C)(C)OC3=O)cc2)cc1	43.7%
OC(c1ccc(Cl)cc1)c1ncc(-c2cccc(F)c2)[nH]1 (stereo unspecified)	8.73%
CCc1ccc(CNC(=O)c2cncc(Br)c2)s1	83.2% (active)
Cc1cccc(CNC(=O)c2ccc(-c3ccc(Oc4ccccc4)cc3)s2)c1	82.4% (active)

Compound	inhibition
COCc1ccccc1CNC(=O)CN1CCC(C)Sc2ccccc21 (stereo unspecified)	-20.7%
Cc1ncsc1CCC(=O)N1CCC(C(=O)Nc2cccc(-c3ccco3)c2)CC1	86.6% (active)
O=C(NNc1ccccc1)C(O)C(O)C(=O)NNc1ccccc1 (stereo unspecified)	83.3% (active)
O=C(Nc1nnc(-c2ccc(Cl)cc2)o1)c1ccncc1	21.6%
CCNC(=S)NN=Cc1ccco1	1.13%
CCCCCNC(=O)c1sc2[nH]c(=S)[nH]c(=O)c2c1C	36.1%
CC(C)CNC(=O)c1c(O)nc2sccn2c1=O	55.9% (active)
Cc1ccc(NC(=O)c2csc(NS(=O)(=O)c3cccs3)n2)cc1F	28.6%
CC(=O)c1cccc(CN2CCC(C(=O)Nc3ccc(Oc4ccccc4F)cc3)CC2)c1	inactive
Cc1sc2nc(CSc3ccc(Br)cc3)nc(-n3ccnc3)c2c1C	-19.2%
CC1CN=C(Nc2ccc(C(C)C)cc2)S1 (stereo unspecified)	6.24%
Cc1cccn2c(=O)nc(SC/C=C/c3ccccc3)nc12	7.88%
CC(C)c1csc(CN2CCC(C(=O)Nc3cccc(-c4ccco4)c3)CC2)n1	inactive
OC(c1cccc(F)c1)c1ncc(-c2ccc(Oc3ccccc3)cc2)[nH]1 (stereo unspecified)	89.6% (active)
COc1ccc(Cl)c2sc(N(CCCN(C)C)C(=O)Cc3ccccc3)nc12	69.2% (active)
O=C(CCS(=O)(=O)c1ccc(Cl)cc1)NCCC1=CCCCC1	79% (active)
COc1ccc(CC2CCN(S(=O)(=O)c3ccc(Cl)cc3)CC2)cc1	56.9% (active)
CC(C)c1ccc(C(=O)Nc2nnc(C(C)C)s2)cc1	90% (active)
C=Cc1ccc(C(=O)N2CCCC(Nc3ccc(F)cc3)C2)cc1 (stereo unspecified)	75.9% (active)
COc1ccccc1CNc1nccn(-c2cccc(C)c2)c1=O	12.8%
CN1CC2([N+](=O)[O-])C=C(Oc3ccc(F)cc3)CC([N+](=O)[O-])(C1)C2 (stereo unspecified)	94.6% (active)
COc1ccc(CN(C)C2CC(=O)N(c3c(C)cccc3C)C2=O)c(OC)c1 (stereo unspecified)	101% (active)

Compound	inhibition
CCN(Cc1ccccc1)C(=O)c1ccc(-c2ccccc2)nc1N1CCOCC1	20.4%
Cc1ccc(Cn2c(C)c(C(=O)Nc3ccc(C)cc3)sc2=O)cc1	-16.4%
CN(Cc1ccsc1)C(=O)c1cccc2c(=O)c3ccccc3[nH]c12	43.6%
CCCCNC(=S)N(C)N=Cc1c(F)c(F)c(F)c(F)c1F	58% (active)
CC1CCN(S(=O)(=O)N2CCCC(c3cc4ccccc4[nH]3)C2)CC1 (stereo unspecified)	73.2% (active)
CN(C)Cc1nc(Cl)c2c3c(sc2n1)CCCCC3	69.8% (active)
CCCCNC(=S)NN=Cc1cccs1	103% (active)
O=C(NCC(O)COc1ccc(C(F)(F)F)cc1)c1ccccc1Cl (stereo unspecified)	22.8%
CC(=O)Nc1ccc(OC/C=C/c2ccccc2)cc1	87.3% (active)
O=C1/C(=C\c2ccc(O)c(Cl)c2)CS(=O)(=O)C/C1=C/c1ccc(O)c(Cl)c1	-0.82%
O=C(Cc1c[nH]c2cccc(Br)c12)OCC1CC1	-40.3%
Brc1cc2c(cc1Cn1nnc(-c3cccs3)n1)OCO2	-19.9%
O=S(=O)(NCc1ccc(F)cc1)c1ccc2c(c1)CCCC2	89.6% (active)
Brc1cccc(N2CCC(CNc3ncccn3)C2)c1 (stereo unspecified)	90.2% (active)
O=C1c2ccccc2S(=O)(=O)N1c1ccc(Br)cc1	-53.1%
N#Cc1ccc(OCCn2nccc2-c2ccncc2)cc1	61.2% (active)
O=C(NNc1c(Cl)cc(Cl)cc1Cl)C1CCC1	47.8%
Cc1cc(C)c(-c2nc3cc(NC(=O)c4cccs4)ccc3o2)c(C)c1	42.8%
